The molecules below were run on PC9 (assay: area under confluence curve of compound monotherapy; compare to DMSO control AUC of the same experiment (AUC (confluence x time, arbitrary))). Conditions: 5 nM; DMSO control AUC in same experiment: 29563.
Protocol: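 compare to DMSO control AUC of the same experiment; Monotherapy arm of the osimertinib DTP screen: EGFR-mutant NSCLC cells were treated with the test compound alone at a fixed dose (highest dose with <50% inhibition of parental cells, or 1 uM), then switched to drug-free medium at the DTP stage. IncuCyte confluence was tracked and AUC computed in Prism. AUC scale depends on experiment duration, so each row carries the same-experiment DMSO control AUC (monotherapy activity = DMSO AUC minus monotherapy AUC). The monotherapy value is shared between screen formats.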

SMILES | area under confluence curve
NC(=O)Nc1cc(-c2cccc(F)c2)sc1C(=O)N[C@H]1CCCNC1 | 26800

Same assay, conditions: 10 nM; DMSO control AUC in same experiment: 21341

SMILES | area under confluence curve
CC(=O)Nc1cccc(-n2c(=O)n(C3CC3)c(=O)c3c(Nc4ccc(I)cc4F)n(C)c(=O)c(C)c32)c1 [Trametinib] | 20400
Cn1cc(CNCC2CCN(c3ncc(C(=O)NO)cn3)CC2)c2ccccc21 [Quisinostat] | 17400

Same assay, conditions: 10 nM; DMSO control AUC in same experiment: 27958

SMILES | area under confluence curve
Cn1cc(CNCC2CCN(c3ncc(C(=O)NO)cn3)CC2)c2ccccc21 [Quisinostat] | 20800

Same assay, conditions: 10 nM; DMSO control AUC in same experiment: 30002

SMILES | area under confluence curve
Cn1cc(CNCC2CCN(c3ncc(C(=O)NO)cn3)CC2)c2ccccc21 [Quisinostat] | 29800

Same assay, conditions: 10 nM; DMSO control AUC in same experiment: 49189

SMILES | area under confluence curve
CC(=O)Nc1cccc(-n2c(=O)n(C3CC3)c(=O)c3c(Nc4ccc(I)cc4F)n(C)c(=O)c(C)c32)c1 [Trametinib] | 49600

Same assay, conditions: 100 nM; DMSO control AUC in same experiment: 22064

SMILES | area under confluence curve
C=CCn1c(=O)c2cnc(Nc3ccc(N4CCN(C)CC4)cc3)nc2n1-c1cccc(C(C)(C)O)n1 | 21300

Same assay, conditions: 100 nM; DMSO control AUC in same experiment: 27958

SMILES | area under confluence curve
COC(=O)c1ccc([C@H]2c3[nH]c4ccccc4c3C[C@H](C(=O)OC)N2C(=O)CCl)cc1 | 27800

Same assay, conditions: 100 nM; DMSO control AUC in same experiment: 28334

SMILES | area under confluence curve
CNC(=O)c1cccc(-c2ccc3c(N4CCOC[C@@H]4C)nc(N4CCOC[C@@H]4C)nc3n2)c1 | 24900

Same assay, conditions: 100 nM; DMSO control AUC in same experiment: 30326

SMILES | area under confluence curve
COC(=O)c1ccc([C@H]2c3[nH]c4ccccc4c3C[C@H](C(=O)OC)N2C(=O)CCl)cc1 | 27300

Same assay, conditions: 100 nM; DMSO control AUC in same experiment: 30604

SMILES | area under confluence curve
C=CCn1c(=O)c2cnc(Nc3ccc(N4CCN(C)CC4)cc3)nc2n1-c1cccc(C(C)(C)O)n1 | 30700

Same assay, conditions: 100 nM; DMSO control AUC in same experiment: 31219

SMILES | area under confluence curve
COC[C@H]1Cn2cc(-c3nc(Nc4ccnn4C)ncc3C)nc2C(=O)N1Cc1ccc(F)c(F)c1 | 30900

Same assay, conditions: 100 nM; DMSO control AUC in same experiment: 44384

SMILES | area under confluence curve
C/C=C/Cn1cc(-c2cc(OC)c(C(=O)N3CCOCC3)cc2OC)c2cc(C)[nH]c2c1=O | 44600

Same assay, conditions: 100 nM; DMSO control AUC in same experiment: 45737

SMILES | area under confluence curve
COC(=O)c1ccc([C@H]2c3[nH]c4ccccc4c3C[C@H](C(=O)OC)N2C(=O)CCl)cc1 | 46100

Same assay, conditions: 100 nM; DMSO control AUC in same experiment: 49189

SMILES | area under confluence curve
COC[C@H]1Cn2cc(-c3nc(Nc4ccnn4C)ncc3C)nc2C(=O)N1Cc1ccc(F)c(F)c1 | 46200

Same assay, conditions: 300 nM; DMSO control AUC in same experiment: 19076

SMILES | area under confluence curve
COc1nnc2ccc(N3CCC(c4ccc(OCCN5CCN(C)C(=O)[C@H]5C)cc4)CC3)nn12 | 19200

Same assay, conditions: 300 nM; DMSO control AUC in same experiment: 20197

SMILES | area under confluence curve
Nc1nc(Nc2ccc3c(c2)CCC(N2CCCC2)CC3)nn1-c1cc2c(nn1)-c1ccccc1CCC2 (stereo not given) | 19600

Same assay, conditions: 300 nM; DMSO control AUC in same experiment: 21594

SMILES | area under confluence curve
COc1nnc2ccc(N3CCC(c4ccc(OCCN5CCN(C)C(=O)[C@H]5C)cc4)CC3)nn12 | 20500

Same assay, conditions: 300 nM; DMSO control AUC in same experiment: 30008

SMILES | area under confluence curve
Nc1nc(Nc2ccc3c(c2)CCC(N2CCCC2)CC3)nn1-c1cc2c(nn1)-c1ccccc1CCC2 (stereo not given) | 28200

Same assay, conditions: 300 nM; DMSO control AUC in same experiment: 30578

SMILES | area under confluence curve
NC1(C(=O)N[C@@H](CCO)c2ccc(Cl)cc2)CCN(c2nc[nH]c3nccc2-3)CC1 [Capivasertib] | 29000

Same assay, conditions: 300 nM; DMSO control AUC in same experiment: 31840

SMILES | area under confluence curve
COc1nnc2ccc(N3CCC(c4ccc(OCCN5CCN(C)C(=O)[C@H]5C)cc4)CC3)nn12 | 31700
NC1(C(=O)N[C@@H](CCO)c2ccc(Cl)cc2)CCN(c2nc[nH]c3nccc2-3)CC1 [Capivasertib] | 30700

Same assay, conditions: 300 nM; DMSO control AUC in same experiment: 43316

SMILES | area under confluence curve
NC1(C(=O)N[C@@H](CCO)c2ccc(Cl)cc2)CCN(c2nc[nH]c3nccc2-3)CC1 [Capivasertib] | 42700

Same assay, conditions: 300 nM; DMSO control AUC in same experiment: 44384

SMILES | area under confluence curve
COc1nnc2ccc(N3CCC(c4ccc(OCCN5CCN(C)C(=O)[C@H]5C)cc4)CC3)nn12 | 39700

Same assay, conditions: 300 nM; DMSO control AUC in same experiment: 88996

SMILES | area under confluence curve
CN(C)C(=O)c1cc2cnc(Nc3ccc(N4CCNCC4)cn3)nc2n1C1CCCC1 [Ribociclib] | 88200

Same assay, conditions: 1000 nM; DMSO control AUC in same experiment: 20567

SMILES | area under confluence curve
Cc1nc(N2CCC3(CC2)CO[C@@H](C)[C@H]3N)c(CO)nc1-c1cccc(Cl)c1Cl | 20500
Cc1cccc(-c2[nH]c(C(C)(C)C)nc2-c2ccc3nccnc3c2)n1 | 20400

Same assay, conditions: 1000 nM; DMSO control AUC in same experiment: 21678

SMILES | area under confluence curve
Cc1nc(N2CCC3(CC2)CO[C@@H](C)[C@H]3N)c(CO)nc1-c1cccc(Cl)c1Cl | 22100

Same assay, conditions: 1000 nM; DMSO control AUC in same experiment: 22064

SMILES | area under confluence curve
Cc1cccc(-c2[nH]c(C(C)(C)C)nc2-c2ccc3nccnc3c2)n1 | 21700
C[C@@H](Oc1cc(-c2cnn(C3CCNCC3)c2)cnc1N)c1c(Cl)ccc(F)c1Cl [Crizotinib] | 21100

Same assay, conditions: 1000 nM; DMSO control AUC in same experiment: 26668

SMILES | area under confluence curve
COc1ccc(CCc2nc3cc(-c4c(C)noc4C)ccc3n2C[C@H](C)N2CCOCC2)cc1Cl | 28400

Same assay, conditions: 1000 nM; DMSO control AUC in same experiment: 28684

SMILES | area under confluence curve
CCn1nc(C2CCN(C(=O)CCO)CC2)nc1-c1cnc(N)c(-c2nnc(C(C)(C)C)o2)n1 | 28000

Same assay, conditions: 1000 nM; DMSO control AUC in same experiment: 29345

SMILES | area under confluence curve
Cc1cc(Nc2ncnc3ccc(NC4=NC(C)(C)CO4)cc23)ccc1Oc1ccn2ncnc2c1 [Tucatinib] | 29400

Same assay, conditions: 1000 nM; DMSO control AUC in same experiment: 30002

SMILES | area under confluence curve
Cc1cc(Nc2ncnc3ccc(NC4=NC(C)(C)CO4)cc23)ccc1Oc1ccn2ncnc2c1 [Tucatinib] | 30200

Same assay, conditions: 1000 nM; DMSO control AUC in same experiment: 31219

SMILES | area under confluence curve
CN(C)C/C=C/C(=O)Nc1ccc(C(=O)Nc2cccc(Nc3ncc(Cl)c(-c4c[nH]c5ccccc45)n3)c2)cc1 | 31000

Same assay, conditions: 1000 nM; DMSO control AUC in same experiment: 43316

SMILES | area under confluence curve
CCn1nc(C2CCN(C(=O)CCO)CC2)nc1-c1cnc(N)c(-c2nnc(C(C)(C)C)o2)n1 | 43000
C[C@@H](c1ccc2nccn2c1)n1nnc2ncc(-c3cnn(C)c3)nc21 [Savolitinib] | 43600

Same assay, conditions: 1000 nM; DMSO control AUC in same experiment: 48219

SMILES | area under confluence curve
COc1ccc(CCc2nc3cc(-c4c(C)noc4C)ccc3n2C[C@H](C)N2CCOCC2)cc1Cl | 49000

Same assay, conditions: 1000 nM; DMSO control AUC in same experiment: 72888

SMILES | area under confluence curve
CCn1cc(-c2cccc(C(F)(F)F)c2)c2sc(C(=N)NC3CCS(=O)(=O)CC3)cc2c1=O | 73000
COc1ccc(CCc2nc3cc(-c4c(C)noc4C)ccc3n2C[C@H](C)N2CCOCC2)cc1Cl | 72800
